The values that follow come from PubChem BioAssay (EPA / NIEHS).

Structures are written as SMILES. Active and inactive are the calls of the source. How the source made its calls: active means hit-call score of the fitted dose curve at least 0.9, where 1 is the maximum; inactive means score below 0.9.

Test [1] in a line: ATG_GLI_CIS: Attagene CIS-FACTORIAL HepG2 Assay for human Zinc Finger Protein GLI1 (AID 2282945). The settings on record: HepG2, Attagene cis-factorial reporter mRNA, GLI element; actives raise or lower the signal. In outline:
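Bidirectional curve fits relative to DMSO, using reporter mRNA levels from RT-PCR plus capillary electrophoresis. Cells were HepG2 transiently carrying cis-regulated reporter constructs, harvested 24 h after dosing.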

Test [2] can be described thus: ATG_ISRE_CIS: Attagene CIS-FACTORIAL HepG2 Assay for human Interferon Regulatory Factor 1 (IRF1) binding to an Interferon-Stimulated Response Element (ISRE) (AID 2282948). The settings on record: HepG2 ISRE cis-reporter (Attagene), mRNA transcription readout; actives raise or lower the signal. The method, boiled down:
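Read-out: fluorescent RT-PCR products resolved by capillary electrophoresis, reporting endogenous transcription factor activity via ISRE-driven reporter mRNA in transfected HepG2 cells dosed for 24 h; gain or loss fitted relative to DMSO.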

Test [3] is described as follows: ATG_M_32_CIS: Attagene CIS-FACTORIAL HepG2 Assay for M32 Transcription Factor (Internal Marker) (AID 2282949).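 Further: background control marker of the multiplexed CIS panel rather than a real target.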 The settings on record: HepG2 Attagene cis-factorial M32 reporter, mRNA; actives raise or lower the signal. In outline: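 Using DMSO as baseline, bidirectional curve fits were applied to reporter mRNA signals. These came from transiently transfected HepG2 cells exposed for 24 h, with RNA analysed by RT-PCR, FAM primer extension, HpaI digestion and CE.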

The nature of test [4]: ATG_M_06_CIS: Attagene CIS-FACTORIAL HepG2 Assay for M06 Transcription Factor (Internal Marker) (AID 2282950). Conditions: HepG2 Attagene CIS-FACTORIAL M06 internal marker reporter; actives raise or lower the signal. The method, boiled down:
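Steps: transfect HepG2 with multiplexed cis-element reporter constructs; dose chemical 24 h; extract RNA with DNase treatment; reverse-transcribe, PCR-amplify, 6-FAM label, HpaI digest; separate fragments by capillary electrophoresis. Activity fitted both directions versus DMSO.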

For test [5], the target named is Hypoxia-inducible factor 1-alpha (Homo sapiens) (UniProt Q16665). The test is described as follows: ATG_HIF1a_CIS: Attagene CIS-FACTORIAL HepG2 Assay for human Hypoxia Inducible Factor 1 (HIF1A) (AID 2282951). Conditions: HepG2 Attagene cis-factorial HIF1a reporter transcription; actives raise or lower the signal. In outline:
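HepG2, transient cis-reporter library, 24 h dosing. RNA → RT (oligo dT) → PCR → 6-FAM primer extension → HpaI → CE. Bidirectional curve fit vs DMSO.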

Test [6] deals with Hepatocyte nuclear factor 6 (Homo sapiens) (UniProt Q9UBC0). As to the kind of experiment: ATG_HNF6_CIS: Attagene CIS-FACTORIAL HepG2 Assay for human Hepatocyte Nuclear Factor 6 (HNF6) (AID 2282952). The settings on record: HepG2 Attagene cis-factorial HNF6 reporter transcription; actives raise or lower the signal. In outline: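 Using cis-element reporters in HepG2 liver cells, the assay tracks endogenous factor-driven transcription 24 h post-dosing. Signal comes from 6-FAM-labelled, HpaI-digested RT-PCR fragments, with gain or loss scored against DMSO.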
Chain of Hepatocyte nuclear factor 6 (Homo sapiens) (Q9UBC0 whole entry, looked up, the tested form may be a part): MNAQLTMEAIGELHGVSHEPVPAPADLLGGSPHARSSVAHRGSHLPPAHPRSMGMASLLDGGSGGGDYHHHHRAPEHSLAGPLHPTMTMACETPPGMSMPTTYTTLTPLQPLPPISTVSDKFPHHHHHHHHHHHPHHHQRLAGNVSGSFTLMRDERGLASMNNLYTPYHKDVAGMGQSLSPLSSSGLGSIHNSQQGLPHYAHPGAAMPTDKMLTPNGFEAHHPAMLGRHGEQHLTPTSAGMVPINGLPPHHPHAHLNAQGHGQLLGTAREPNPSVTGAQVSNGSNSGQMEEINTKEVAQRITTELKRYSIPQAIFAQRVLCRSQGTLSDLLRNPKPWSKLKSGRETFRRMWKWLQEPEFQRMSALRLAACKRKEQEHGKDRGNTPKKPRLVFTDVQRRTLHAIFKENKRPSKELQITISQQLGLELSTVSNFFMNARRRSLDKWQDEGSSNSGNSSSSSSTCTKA

Test [7] concerns the target Heat shock factor protein 1 (Homo sapiens) (UniProt Q00613). As to the kind of experiment: ATG_HSE_CIS: Attagene CIS-FACTORIAL HepG2 Assay for human Heat Shock Transcription Factor 1 (HSE) (AID 2282953). The settings on record: HepG2 HSE cis-reporter, Attagene RNA transcription; actives raise or lower the signal. The method, boiled down: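 Cells were transfected with cis-element-driven reporter constructs, dosed for 24 h, then total RNA was reverse-transcribed and reporter cDNA amplified, FAM-labelled and digested with HpaI. Fragments were resolved by capillary electrophoresis; gain or loss was fitted against DMSO.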

Test [8] in a line: ATG_MRE_CIS: Attagene CIS-FACTORIAL HepG2 Assay for human Metal Responsive Element (MRE) (AID 2282954). Conditions: HepG2 MRE cis-reporter transcription, Attagene multiplex; actives raise or lower the signal. In outline: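 Multiplexed cis-reporter assay in human HepG2 liver cells, 24 h incubation with test chemical. Reporter transcripts measured by RT-PCR and capillary electrophoresis; values from bidirectional curve fitting versus DMSO.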

Test [9] has as its target Paired box protein Pax-6 (Homo sapiens) (UniProt P26367). The test is described as follows: ATG_Pax6_CIS: Attagene CIS-FACTORIAL HepG2 Assay for human Paired Box 6 (PAX6) (AID 2282956). The settings on record: HepG2 CIS-FACTORIAL PAX6 reporter transcription, RNA readout; actives raise or lower the signal. In outline:
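Readout: reporter transcript fluorescence after RT-PCR and capillary electrophoresis. Cells: HepG2, transiently transfected with cis-regulated MRTUs. Exposure 24 h. Gain or loss of signal fitted bidirectionally relative to DMSO.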

Test [10] in a line: ATG_PXRE_CIS: Attagene CIS-FACTORIAL HepG2 Assay for human Pregnane X Receptor Element (PXRE) (AID 2282957). Conditions: HepG2 Attagene CIS-FACTORIAL PXRE reporter, mRNA; actives raise or lower the signal. In outline: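 Using HepG2 transfected with multiple reporter transcription units, endogenous factor-driven transcription was scored as reporter mRNA after 24 h exposure.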

A short description of test [11]: ATG_RORE_CIS: Attagene CIS-FACTORIAL HepG2 Assay for human RAR-related Orphan Receptor Element (RORE) (AID 2282959). Conditions: HepG2 Attagene cis-factorial RORE reporter, mRNA; actives raise or lower the signal. The method, boiled down: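 Multiplexed reporter assay measuring mRNA induction from a cis promoter element in transiently transfected HepG2 cells after 24 h treatment. Detection via RT-PCR and capillary electrophoresis fluorescence; DMSO serves as baseline.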

A short description of test [12]: ATG_Sox_CIS: Attagene CIS-FACTORIAL HepG2 Assay for human SRY-box transcription factor (SOX) (AID 2282960). Conditions: HepG2 Attagene cis-factorial SOX reporter, mRNA; actives raise or lower the signal. In outline: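 Cells were transfected with reporter constructs under cis-regulatory promoters, then exposed to chemicals for 24 h. Reporter transcripts were quantified by fluorescence after RT-PCR and capillary electrophoresis; activity was fitted in both directions against DMSO.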

The target of test [13] is Transcription factor Sp1 (Homo sapiens) (UniProt P08047). As to the kind of experiment: ATG_Sp1_CIS: Attagene CIS-FACTORIAL HepG2 Assay for human Specificity Protein 1 (Sp1) (AID 2282961). The settings on record: HepG2 Sp1 cis-reporter transcription, actives raise or lower the signal. In outline: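 Measures mRNA induction of an Sp1-linked reporter in HepG2 cells 24 h post-dosing. Multiplexed reporters read by RT-PCR and capillary electrophoresis; DMSO serves as negative control and baseline.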
Chain of Transcription factor Sp1 (Homo sapiens) (P08047 whole entry, looked up): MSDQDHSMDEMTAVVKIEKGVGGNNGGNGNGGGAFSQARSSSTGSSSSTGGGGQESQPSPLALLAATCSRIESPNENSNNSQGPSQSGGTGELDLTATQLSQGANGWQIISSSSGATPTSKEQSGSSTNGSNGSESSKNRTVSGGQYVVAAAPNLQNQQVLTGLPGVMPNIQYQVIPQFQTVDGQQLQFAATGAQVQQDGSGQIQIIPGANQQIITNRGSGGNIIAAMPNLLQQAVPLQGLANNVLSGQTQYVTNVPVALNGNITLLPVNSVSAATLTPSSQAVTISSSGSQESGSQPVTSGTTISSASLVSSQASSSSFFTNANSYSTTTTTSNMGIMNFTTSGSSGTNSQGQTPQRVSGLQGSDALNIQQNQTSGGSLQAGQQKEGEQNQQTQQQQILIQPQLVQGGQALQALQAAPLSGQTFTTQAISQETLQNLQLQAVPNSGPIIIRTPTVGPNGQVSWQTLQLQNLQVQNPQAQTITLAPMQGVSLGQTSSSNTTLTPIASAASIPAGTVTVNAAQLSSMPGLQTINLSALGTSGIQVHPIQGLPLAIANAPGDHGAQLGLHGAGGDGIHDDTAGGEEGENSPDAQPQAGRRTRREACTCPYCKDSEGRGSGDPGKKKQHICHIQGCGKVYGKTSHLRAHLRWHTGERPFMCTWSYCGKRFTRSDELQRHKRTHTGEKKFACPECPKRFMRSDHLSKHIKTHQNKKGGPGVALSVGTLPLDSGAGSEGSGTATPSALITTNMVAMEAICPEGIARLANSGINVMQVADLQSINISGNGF

Test [14] can be described thus: ATG_SREBP_CIS: Attagene CIS-FACTORIAL HepG2 Assay for human Sterol Regulatory Element Binding (SREBP) (AID 2282962). Conditions: HepG2 Attagene cis-factorial SREBP reporter, mRNA; actives raise or lower the signal. The method, boiled down: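 Readout: fluorescent reporter-transcript peaks resolved by capillary electrophoresis after RT-PCR. Cells were human HepG2 carrying transfected cis-promoter reporter constructs, dosed for 24 h. Gain or loss of signal was fitted against DMSO controls.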

Test [15] addresses Signal transducer and activator of transcription 3 (Homo sapiens) (UniProt P40763). As to the kind of experiment: ATG_STAT3_CIS: Attagene CIS-FACTORIAL HepG2 Assay for human Signal Transducer and Activator of Transcription 3 (STAT3) (AID 2282963). The settings on record: HepG2, Attagene cis-factorial STAT3 reporter transcription; actives raise or lower the signal. In outline:
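Cis-factorial format: endogenous transcription factors in HepG2 drive transfected reporter units. After 24 h treatment, reporter RNA was reverse-transcribed, amplified, FAM-labelled and HpaI-digested before CE analysis; activity scored in both directions against DMSO.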

Test [16] can be described thus: ATG_TA_CIS: Attagene CIS-FACTORIAL HepG2 Assay for human TA Basal Promoter (AID 2282964). Conditions: HepG2 Attagene CIS-factorial TA basal promoter reporter; actives raise or lower the signal. The method, boiled down:
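Steps: transfect HepG2 with MRTUs; dose 24 h; isolate RNA, DNase-treat, reverse-transcribe; PCR and FAM-label reporter cDNA; digest with HpaI 2h at 37 C; run capillary electrophoresis. Activity fitted both directions against DMSO.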

The nature of test [17]: ATG_PBREM_CIS: Attagene CIS-FACTORIAL HepG2 Assay for human Phenobarbital-responsive Enhancer Module (PBREM) (AID 2282955). Conditions: HepG2 PBREM cis-reporter, Attagene multiplexed transcription; actives raise or lower the signal. In outline:
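HepG2, transient MRTU transfection, 24 h dosing; RNA → oligo(dT) RT → PCR → 6-FAM extension → HpaI → CE. Bidirectional fit vs DMSO.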

A short description of test [18]: ATG_PPRE_CIS: Attagene CIS-FACTORIAL HepG2 Assay for human Peroxisome Proliferator-activated Response Element (PPRE) (AID 2282958). The settings on record: HepG2 PPRE cis-element reporter, Attagene transcription factor profiling; actives raise or lower the signal. In outline: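 Transcript-level reporter induction in transfected HepG2 cells after 24 h chemical exposure, quantified by fluorescence from RT-PCR products separated by capillary electrophoresis.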

Chain of Signal transducer and activator of transcription 3 (Homo sapiens) (P40763 whole entry, looked up): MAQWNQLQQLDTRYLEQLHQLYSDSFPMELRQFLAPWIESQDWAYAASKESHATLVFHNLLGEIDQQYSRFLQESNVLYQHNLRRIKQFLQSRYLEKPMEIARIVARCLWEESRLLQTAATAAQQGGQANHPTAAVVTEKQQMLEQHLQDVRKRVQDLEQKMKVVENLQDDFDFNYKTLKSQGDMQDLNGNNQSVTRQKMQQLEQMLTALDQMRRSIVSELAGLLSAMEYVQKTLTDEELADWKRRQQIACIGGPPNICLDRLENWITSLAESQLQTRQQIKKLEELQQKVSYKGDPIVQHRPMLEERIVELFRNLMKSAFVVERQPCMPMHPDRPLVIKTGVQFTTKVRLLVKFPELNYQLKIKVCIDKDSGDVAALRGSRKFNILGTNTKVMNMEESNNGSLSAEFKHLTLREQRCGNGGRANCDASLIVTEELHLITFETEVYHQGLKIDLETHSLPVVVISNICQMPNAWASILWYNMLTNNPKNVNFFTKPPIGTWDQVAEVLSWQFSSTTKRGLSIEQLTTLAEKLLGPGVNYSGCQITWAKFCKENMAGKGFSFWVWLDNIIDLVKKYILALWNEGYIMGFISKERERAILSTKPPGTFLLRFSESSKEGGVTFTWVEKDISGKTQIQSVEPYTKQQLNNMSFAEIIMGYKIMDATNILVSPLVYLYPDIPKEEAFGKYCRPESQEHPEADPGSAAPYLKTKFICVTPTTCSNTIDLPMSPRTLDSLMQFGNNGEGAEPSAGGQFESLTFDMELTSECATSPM
Chain of Hypoxia-inducible factor 1-alpha (Homo sapiens) (Q16665 whole entry, looked up): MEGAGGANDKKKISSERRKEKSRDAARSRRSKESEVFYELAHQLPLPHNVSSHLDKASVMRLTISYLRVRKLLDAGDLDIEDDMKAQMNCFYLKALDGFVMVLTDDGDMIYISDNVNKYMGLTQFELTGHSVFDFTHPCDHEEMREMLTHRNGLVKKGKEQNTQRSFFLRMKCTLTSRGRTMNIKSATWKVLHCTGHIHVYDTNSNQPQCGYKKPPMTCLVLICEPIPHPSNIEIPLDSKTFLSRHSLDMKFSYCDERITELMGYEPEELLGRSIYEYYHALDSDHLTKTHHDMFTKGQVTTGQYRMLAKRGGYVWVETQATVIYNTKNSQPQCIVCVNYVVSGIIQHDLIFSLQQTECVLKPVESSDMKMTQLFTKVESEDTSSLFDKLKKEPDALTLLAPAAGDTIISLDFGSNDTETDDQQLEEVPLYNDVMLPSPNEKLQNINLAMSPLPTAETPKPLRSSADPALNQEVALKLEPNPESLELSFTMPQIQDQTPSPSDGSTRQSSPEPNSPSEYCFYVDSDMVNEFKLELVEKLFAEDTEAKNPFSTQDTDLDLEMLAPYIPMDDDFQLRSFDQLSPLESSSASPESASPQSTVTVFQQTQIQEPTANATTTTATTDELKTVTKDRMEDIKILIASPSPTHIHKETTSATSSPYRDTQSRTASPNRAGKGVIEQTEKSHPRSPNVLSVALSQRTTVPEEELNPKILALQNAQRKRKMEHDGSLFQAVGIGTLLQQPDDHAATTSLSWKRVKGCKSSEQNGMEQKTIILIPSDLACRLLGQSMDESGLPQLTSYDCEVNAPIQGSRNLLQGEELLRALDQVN
Chain of Paired box protein Pax-6 (Homo sapiens) (P26367 whole entry, looked up): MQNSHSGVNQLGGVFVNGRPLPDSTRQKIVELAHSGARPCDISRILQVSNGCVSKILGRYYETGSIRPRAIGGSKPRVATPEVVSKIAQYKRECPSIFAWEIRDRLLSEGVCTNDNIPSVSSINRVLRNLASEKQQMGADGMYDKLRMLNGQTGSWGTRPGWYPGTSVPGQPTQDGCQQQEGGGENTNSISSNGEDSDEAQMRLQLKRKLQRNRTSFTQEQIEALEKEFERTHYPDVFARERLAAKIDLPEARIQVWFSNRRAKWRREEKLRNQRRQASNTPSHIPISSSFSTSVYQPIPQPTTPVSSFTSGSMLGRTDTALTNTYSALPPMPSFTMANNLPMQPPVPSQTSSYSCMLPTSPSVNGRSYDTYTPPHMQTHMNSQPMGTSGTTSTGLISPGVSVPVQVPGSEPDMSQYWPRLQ
Chain of Heat shock factor protein 1 (Homo sapiens) (Q00613 whole entry, looked up, the tested form may be a part): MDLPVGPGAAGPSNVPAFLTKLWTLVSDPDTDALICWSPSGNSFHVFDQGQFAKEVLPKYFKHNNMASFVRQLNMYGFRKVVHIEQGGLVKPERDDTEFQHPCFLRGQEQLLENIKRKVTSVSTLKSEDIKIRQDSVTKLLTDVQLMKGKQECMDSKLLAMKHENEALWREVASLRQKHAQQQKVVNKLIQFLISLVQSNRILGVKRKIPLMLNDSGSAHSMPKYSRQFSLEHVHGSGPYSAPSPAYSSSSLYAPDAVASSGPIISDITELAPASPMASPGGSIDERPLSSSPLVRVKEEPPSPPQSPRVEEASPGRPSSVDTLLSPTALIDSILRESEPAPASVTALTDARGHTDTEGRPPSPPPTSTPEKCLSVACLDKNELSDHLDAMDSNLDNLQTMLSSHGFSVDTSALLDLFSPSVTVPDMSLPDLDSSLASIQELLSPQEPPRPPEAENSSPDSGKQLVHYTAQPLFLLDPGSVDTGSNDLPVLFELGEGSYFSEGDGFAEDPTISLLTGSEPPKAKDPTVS

As to `NCCN1CCNCC1`, the call in test [1], in test [2], in [3], in test [4], in [5] and in [6] was inactive. The compound was called inactive in [7], in test [8], in [9], in test [10], in [11] and in test [12]. Moreover, the compound was called inactive in test [13], in test [14], in [15] and in test [16].
Regarding `COC(=O)c1cccc(C(=O)OC)c1`, the compound was classed as inactive in test [1], in test [2], in test [3], in [4], in test [5] and in [6]. The compound was classed as inactive in test [7], in test [8], in test [17], in test [10], in test [11] and in test [12]. For the same compound, the outcome in [13], in test [14], in [15] and in test [16] was inactive.
The AC50 is the concentration giving half of the maximal activity seen. As for `CC1=CCC(C(C)C)=CC1`, the compound was called inactive in test [1], in test [2], in test [4], in test [5], in [6] and in test [7]. Also, the compound was called inactive in test [8], in test [17], in test [9], in [10], in test [12] and in [13]. Also, the compound was classed as inactive in [16]. Further, in test [3], the AC50 is 69.4 µM (active).
`CC(=O)OC(C)(C)C`: the call in test [1], in test [2], in test [3], in [4], in test [5] and in [6] was inactive. Besides, the compound was called inactive in test [7], in test [8], in [9], in [10], in test [18] and in [11]. Also, the compound was called inactive in test [12], in [15] and in test [16].
`C=CC(C)CCCC(C)(C)O` (configuration not stated): the outcome in test [1], in [2], in test [3], in [4], in test [5] and in [6] was inactive. Besides, the call in [8], in test [9], in test [10], in test [18], in test [11] and in [12] was inactive. Moreover, the compound was called inactive in test [14], in test [15] and in test [16].
Turning to `OC[C@@H](O)[C@H](O)[C@@H](O)[C@@H](O)CO`, the result in test [1], in [2], in test [3], in test [4], in [5] and in [6] was inactive. The outcome in test [7], in [8], in test [9], in [11], in test [12] and in [13] was inactive. The call in test [14], in [15] and in test [16] was inactive. Also, the AC50 in test [10] was 37.2 µM (active).
For the compound `O=C(O)c1ccccc1O`, the compound was called inactive in test [1], in test [2], in test [3], in [4], in test [5] and in [6]. The call in [7], in test [8], in test [9], in [10], in [11] and in [12] was inactive. Further, the result in [13], in [14], in [15] and in [16] was inactive.
For the compound `CCOC(=O)C=Cc1ccccc1`, the compound was called inactive in test [1], in test [2], in test [3], in test [4], in test [5] and in test [6]. The compound was classed as inactive in test [8], in test [9], in [18], in [11], in test [12] and in test [14]. Also, the result in test [16] was inactive. Besides, the AC50 in test [10] was 27.8 µM (active).
For the compound `OCC=Cc1ccccc1`, the compound was called inactive in test [1], in [2], in test [3], in [4], in test [5] and in [6]. Further, the compound was classed as inactive in test [7], in test [8], in [9], in test [12], in test [13] and in test [14]. In addition, the result in test [15] and in [16] was inactive. For the same compound, the AC50 in test [10] was 33.1 µM (active).
